# Test results published in PubChem BioAssay (NCATS).
# Inconclusive results are not listed. The source made the active and inactive calls. Calls follow the shape of the full dose curve.
# Test: qHTS drug screen for cell cycle checkpoint inhibitors in PARPi-resistant BRCA-mutant ovarian cancer cell lines. (AID 1963452)
# Conditions: PEO1/OlaR viability, CellTiter-Glo luminescence, 96 h; stronger effect = lower value
# Summary of the method: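 PEO1, PEO4 and PEO1/OlaR ovarian cancer cells, 600 per well, exposed 96 h at 37C to a dilution series. Viability read by CellTiter-Glo luminescence, normalized to DMSO and empty wells; activity summarized as Z-AUC.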
row,SMILES,Z-AUC
1,C=CC(=O)Nc1ccc2ncnc(Nc3ccc(OCc4cccc(F)c4)c(Cl)c3)c2c1,-0.749 (inactive)
2,CNC(=O)Nc1ccc(-c2nc(N3CC4CCC(C3)O4)c3cnn(C4CCC5(CC4)OCCO5)c3n2)cc1,-0.248 (inactive)
3,COc1ccc([C@@H]2CNC(=O)C2)cc1OC1CCCC1,-0.0996 (inactive)
4,CS(=O)(=O)N1CCc2c(-c3cnc(N)nc3)nc(N3CCOCC3)nc21,-0.521 (inactive)
5,Nc1nc2c(c(=O)[nH]1)N(C=O)[C@H](CNc1ccc(C(=O)N[C@@H](CCC(=O)O)C(=O)O)cc1)CN2,1.12 (inactive)
6,COc1ccc(Nc2cc(-c3cnc(N)nc3)nc(N3CCOCC3)n2)cn1,0.44 (inactive)

# Same assay, conditions: PEO1/OlaR viability, CellTiter-Glo luminescence, 96 h; measured here: PEO1 parental Z-AUC; stronger effect = lower value
row,SMILES,Z-AUC
1,C=CC(=O)Nc1ccc2ncnc(Nc3ccc(OCc4cccc(F)c4)c(Cl)c3)c2c1,-1.48
2,COc1ccc(C=Cc2cc(OC)c(OC)c(OC)c2)cc1NC(=O)[C@H](N)CO,-1.39
3,CC(C)C[C@H](NC(=O)CNC(=O)c1cc(Cl)ccc1Cl)B1OC(=O)CC(CC(=O)O)(C(=O)O)O1 (some centres undefined),-3.29
4,COC[C@H](NC(=O)c1cnc(C)s1)C(=O)N[C@@H](COC)C(=O)N[C@@H](Cc1ccccc1)C(=O)[C@@]1(C)CO1,-2.62
5,CNC(=O)Nc1ccc(-c2nc(N3CC4CCC(C3)O4)c3cnn(C4CCC5(CC4)OCCO5)c3n2)cc1,-0.236
6,COc1cc([C@@H]2c3cc4c(cc3[C@H](O)[C@H]3COC(=O)[C@@H]23)OCO4)cc(OC)c1OC,-1.51
7,COc1ccc([C@@H]2CNC(=O)C2)cc1OC1CCCC1,-0.168
8,CS(=O)(=O)N1CCc2c(-c3cnc(N)nc3)nc(N3CCOCC3)nc21,-0.562
9,Nc1nc2c(c(=O)[nH]1)N(C=O)[C@H](CNc1ccc(C(=O)N[C@@H](CCC(=O)O)C(=O)O)cc1)CN2,1.3
10,COc1ccc(Nc2cc(-c3cnc(N)nc3)nc(N3CCOCC3)n2)cn1,-0.145
11,CCC(C(=O)O)C1CCC(C)C(C(C)C(O)C(C)C(=O)C(CC)C2OC3(C=CC(O)[C@@]4(CC[C@](C)(C5CC[C@@](O)(CC)C(C)O5)O4)O3)C(C)CC2C)O1 (some centres undefined),-1.77
12,N#CNC(=NCCCCCCOc1ccc(Cl)cc1)Nc1ccncc1,-3.38

# Same assay, conditions: PEO1/OlaR viability, CellTiter-Glo luminescence, 96 h; measured here: PEO4 Z-AUC; stronger effect = lower value
row,SMILES,Z-AUC
1,C=CC(=O)Nc1ccc2ncnc(Nc3ccc(OCc4cccc(F)c4)c(Cl)c3)c2c1,-1.57
2,COc1ccc(C=Cc2cc(OC)c(OC)c(OC)c2)cc1NC(=O)[C@H](N)CO,-1.42
3,CC(C)C[C@H](NC(=O)CNC(=O)c1cc(Cl)ccc1Cl)B1OC(=O)CC(CC(=O)O)(C(=O)O)O1 (some centres undefined),-3.23
4,COC[C@H](NC(=O)c1cnc(C)s1)C(=O)N[C@@H](COC)C(=O)N[C@@H](Cc1ccccc1)C(=O)[C@@]1(C)CO1,-3.23
5,CNC(=O)Nc1ccc(-c2nc(N3CC4CCC(C3)O4)c3cnn(C4CCC5(CC4)OCCO5)c3n2)cc1,-1.02
6,COc1cc([C@@H]2c3cc4c(cc3[C@H](O)[C@H]3COC(=O)[C@@H]23)OCO4)cc(OC)c1OC,-1.58
7,COc1ccc([C@@H]2CNC(=O)C2)cc1OC1CCCC1,0.0398
8,CS(=O)(=O)N1CCc2c(-c3cnc(N)nc3)nc(N3CCOCC3)nc21,0.0155
9,Nc1nc2c(c(=O)[nH]1)N(C=O)[C@H](CNc1ccc(C(=O)N[C@@H](CCC(=O)O)C(=O)O)cc1)CN2,1.01
10,COc1ccc(Nc2cc(-c3cnc(N)nc3)nc(N3CCOCC3)n2)cn1,0.339
11,CCC(C(=O)O)C1CCC(C)C(C(C)C(O)C(C)C(=O)C(CC)C2OC3(C=CC(O)[C@@]4(CC[C@](C)(C5CC[C@@](O)(CC)C(C)O5)O4)O3)C(C)CC2C)O1 (some centres undefined),-1.98
12,N#CNC(=NCCCCCCOc1ccc(Cl)cc1)Nc1ccncc1,-3.13

# Test: qHTS for identification of novel therapeutic agents for treatment of microphthalmiaassociated transcription factor (MiT) renal cell carcinoma (RCC) (AID 1963991); also: potency is read from the fitted curve at half-maximal effect
# Conditions: TFE3-RCC UOK109 viability, CellTiter-Glo, 48 h; active = Z-AUC below -0.8 in all three lines
# Summary of the method: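 Viability of three TFE3-fusion renal carcinoma lines measured by CellTiter-Glo after 48 h treatment with each of 1912 compounds at 11 concentrations. Responses scaled between DMSO (100%) and empty wells (0%) before curve fitting.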
row,SMILES,Potency
1,C=CC(=O)Nc1ccc2ncnc(Nc3ccc(OCc4cccc(F)c4)c(Cl)c3)c2c1,590 nM (active)
2,COc1ccc(C=Cc2cc(OC)c(OC)c(OC)c2)cc1NC(=O)[C@H](N)CO,10.5 nM (active)
3,CC(C)C[C@H](NC(=O)CNC(=O)c1cc(Cl)ccc1Cl)B1OC(=O)CC(CC(=O)O)(C(=O)O)O1 (some centres undefined),83.3 nM (active)
4,COC[C@H](NC(=O)c1cnc(C)s1)C(=O)N[C@@H](COC)C(=O)N[C@@H](Cc1ccccc1)C(=O)[C@@]1(C)CO1,3720 nM (active)
5,CNC(=O)Nc1ccc(-c2nc(N3CC4CCC(C3)O4)c3cnn(C4CCC5(CC4)OCCO5)c3n2)cc1,41.8 nM (active)
6,COc1cc([C@@H]2c3cc4c(cc3[C@H](O)[C@H]3COC(=O)[C@@H]23)OCO4)cc(OC)c1OC,83.3 nM (active)
7,CS(=O)(=O)N1CCc2c(-c3cnc(N)nc3)nc(N3CCOCC3)nc21,93.5 nM (active)
8,COc1ccc(Nc2cc(-c3cnc(N)nc3)nc(N3CCOCC3)n2)cn1,526 nM (active)
9,N#CNC(=NCCCCCCOc1ccc(Cl)cc1)Nc1ccncc1,7430 nM (active)
